Of roughly 8,800 targets only a part is listed; those with a hit were picked by preference. About 0.5% of all pairs of compound and target were hits.
What was measured:
Experiment in all cases: log2 fold change, soluble protein after heating vs DMSO (PISA); higher = thermal stabilisation; K562 lysate, 10 uM; active = over 0.2 and 3.5 SD of the protein, either way, in both replicates (recomputed)
ibrutinib = compound: C=CC(=O)N1CCC[C@@H](n2nc(-c3ccc(Oc4ccccc4)cc3)c3c(N)ncnc32)C1 [ibrutinib]
Method in brief: (§1)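 Log-two fold change in thermal stability relative to solvent controls is reported from duplicates. For each sample, crude K562 extract from dounce-homogenised pellets in PBS pH 7.4 with 1 mM MgCl2, at 1 mg/mL protein, was treated with 10 μM compound for 30 min. Aliquots heated for 3 min across 48°C-58°C were pooled, brought to 0.5% NP-40 at 4°C and cleared at 21,000xg for 90 min. The supernatant was quantified by TMTpro 16plex LC-MS/MS with channel sums equalised.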

[1] = compound: CC(=O)c1cnc2ccc(-c3cc(Cl)c(O)c(Cl)c3)nc2c1N[C@H]1CC[C@H](CN(C)C)CC1
Method in brief: as §1

ralimetinib = compound: CC(C)(C)Cn1c(N)nc2ccc(-c3[nH]c(C(C)(C)C)nc3-c3ccc(F)cc3)nc21 [ralimetinib]
Method in brief: as §1

[2] = compound: CC(C)(O)CC(=O)NCCn1ccc2ncnc(Nc3ccc(Oc4cccc(C(F)(F)F)c4)c(Cl)c3)c21
Method in brief: as §1

[3] = compound: CC(C)C1=C2N=C(C=C(N2N=C1)NCC3=CC=CC=C3)NCCCCCCN
Method in brief: as §1

[4] = compound: CC1=C(C(CC(=O)N1)C2=CC=C(C=C2)C(F)(F)F)C(=O)NC3=C(C=C4C(=C3)C=NN4)F
Method in brief: as §1

[5] = compound: CC1=C(C2=C(C=C1)C(=O)C3=CC=CC=C3N2CCCN)C
Method in brief: as §1

[6] = compound: CC1=C(C=C(C=C1)NC(=O)C2=CC(=CC=C2)C(C)(C)C#N)NC3=CC4=C(C=C3)N=CN(C4=O)C
Method in brief: as §1

[7] = compound: CC1=C(C=C(C=C1)NC(=O)C2=CC(=CC=C2)N(C)C)NC(=O)C3=CC=C(C=C3)O
Method in brief: as §1

[8] = compound: CC1=CC=C(C=C1)SC2=C3C=C(SC3=CN=C2)C(=O)N
Method in brief: as §1

Measured: log2 fold change

DARS (UniProt P14868)
Sequence of UniProt P14868 (P14868 whole entry, looked up): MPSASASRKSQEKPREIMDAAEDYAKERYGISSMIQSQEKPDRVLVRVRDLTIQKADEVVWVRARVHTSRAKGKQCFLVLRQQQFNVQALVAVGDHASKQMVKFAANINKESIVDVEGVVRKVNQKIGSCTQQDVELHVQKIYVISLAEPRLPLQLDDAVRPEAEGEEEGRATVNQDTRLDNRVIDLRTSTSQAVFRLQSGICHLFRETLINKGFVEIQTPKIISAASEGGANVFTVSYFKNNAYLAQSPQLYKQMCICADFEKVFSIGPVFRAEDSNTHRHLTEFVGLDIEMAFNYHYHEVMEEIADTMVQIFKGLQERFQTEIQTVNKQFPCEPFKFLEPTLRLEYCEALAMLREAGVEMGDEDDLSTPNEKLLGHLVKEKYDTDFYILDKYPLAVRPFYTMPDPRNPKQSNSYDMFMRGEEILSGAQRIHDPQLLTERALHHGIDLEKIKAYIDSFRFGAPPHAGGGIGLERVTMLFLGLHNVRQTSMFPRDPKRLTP
inactive: ibrutinib 0.009 | [1] 0.021 | ralimetinib 0.049 | [2] 0.04 | [3] 0.001 | [4] -0.003 | [5] 0.027 | [6] -0.019 | [7] 0.026 | [8] 0.053

DEF6 (UniProt Q9H4E7)
inactive: ibrutinib 0.016 | [1] -0.007 | ralimetinib 0.098 | [2] -0.014 | [3] 0.022 | [4] 0.028 | [5] -0.024 | [6] -0.026 | [7] 0.066 | [8] -0.001

DFFB (UniProt O76075)
inactive: ibrutinib 0.076 | [1] -0.01 | ralimetinib 0.054 | [2] -0.068 | [3] -0.027 | [4] 0.044 | [5] 0.08 | [6] 0.033 | [7] -0.07 | [8] -0.039

CSTF2 (UniProt P33240)
Sequence of UniProt P33240 (P33240 whole entry, looked up): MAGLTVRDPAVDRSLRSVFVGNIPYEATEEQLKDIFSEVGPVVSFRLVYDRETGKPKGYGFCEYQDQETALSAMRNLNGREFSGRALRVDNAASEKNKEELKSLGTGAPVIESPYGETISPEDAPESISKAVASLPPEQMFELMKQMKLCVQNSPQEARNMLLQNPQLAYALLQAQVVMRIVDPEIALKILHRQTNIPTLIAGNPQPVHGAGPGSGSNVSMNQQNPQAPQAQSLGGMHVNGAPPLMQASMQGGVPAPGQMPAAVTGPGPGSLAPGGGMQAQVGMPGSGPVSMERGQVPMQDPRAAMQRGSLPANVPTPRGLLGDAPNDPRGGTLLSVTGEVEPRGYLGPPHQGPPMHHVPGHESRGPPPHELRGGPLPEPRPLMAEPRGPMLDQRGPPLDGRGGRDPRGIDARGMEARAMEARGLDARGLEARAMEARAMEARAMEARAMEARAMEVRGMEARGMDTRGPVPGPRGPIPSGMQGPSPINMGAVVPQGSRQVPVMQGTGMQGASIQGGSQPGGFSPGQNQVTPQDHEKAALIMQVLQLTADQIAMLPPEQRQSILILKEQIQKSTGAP
active: ibrutinib 0.244
inactive: [1] -0.001 | ralimetinib 0.025 | [2] -0.033 | [3] -0.022 | [4] -0.033 | [5] -0.02 | [6] -0.011 | [7] 0.052 | [8] 0.011

CHEK2 (UniProt O96017)
inactive: ibrutinib 0.04 | [1] -0.043 | ralimetinib -0.011 | [2] 0.081 | [3] 0.211 | [4] 0.013 | [5] -0.002 | [6] -0.041 | [7] 0.073 | [8] 0.013

CORO7 isoform 3 (UniProt P57737)
inactive: ibrutinib -0.01 | [1] 0.002 | ralimetinib 0.016 | [2] 0.031 | [3] 0.009 | [4] -0.013 | [5] -0.006 | [6] -0.006 | [7] 0.02 | [8] 0.005

COX20 isoform 2 (UniProt Q5RI15)
Sequence of UniProt Q5RI15 (Q5RI15 whole entry, looked up): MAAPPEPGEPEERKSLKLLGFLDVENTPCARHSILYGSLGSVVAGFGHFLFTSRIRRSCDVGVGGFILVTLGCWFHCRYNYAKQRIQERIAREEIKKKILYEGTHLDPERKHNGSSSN
inactive: ibrutinib 0.28 | [1] 0.017 | ralimetinib 0.084 | [2] 0.032 | [3] -0.003 | [4] -0.007 | [5] -0.04 | [6] 0.003 | [7] 0.001 | [8] -0.023

DDX39A (UniProt O00148)
Sequence of UniProt O00148 (O00148 whole entry, looked up): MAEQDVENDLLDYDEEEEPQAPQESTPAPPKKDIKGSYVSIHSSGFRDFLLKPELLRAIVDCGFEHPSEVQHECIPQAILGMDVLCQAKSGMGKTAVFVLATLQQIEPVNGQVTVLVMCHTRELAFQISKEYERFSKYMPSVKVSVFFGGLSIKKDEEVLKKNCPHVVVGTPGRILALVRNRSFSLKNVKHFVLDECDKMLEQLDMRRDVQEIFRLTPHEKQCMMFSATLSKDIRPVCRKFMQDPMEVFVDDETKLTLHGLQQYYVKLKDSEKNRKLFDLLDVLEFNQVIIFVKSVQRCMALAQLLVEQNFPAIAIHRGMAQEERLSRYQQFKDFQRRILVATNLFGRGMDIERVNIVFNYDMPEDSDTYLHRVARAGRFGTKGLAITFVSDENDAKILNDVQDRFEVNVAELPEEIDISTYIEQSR
inactive: ibrutinib -0.005 | [1] 0.062 | ralimetinib -0.009 | [2] 0.029 | [3] 0.022 | [4] 0 | [5] 0.009 | [6] -0.032 | [7] -0.016 | [8] -0.004

CWC22 (UniProt Q9HCG8)
inactive: ibrutinib 0.027 | [1] -0.007 | ralimetinib 0.007 | [2] -0.002 | [3] -0.005 | [4] 0.06 | [5] 0 | [6] -0.002 | [7] 0.028 | [8] -0.009

CKS1B (UniProt P61024)
inactive: ibrutinib 0.049 | [1] 0.01 | ralimetinib -0.161 | [2] -0.034 | [3] 0.011 | [4] 0.055 | [5] 0 | [6] -0.059 | [7] 0.003 | [8] -0.012

CRABP2 (UniProt P29373)
inactive: ibrutinib -0.039 | [1] 0.061 | ralimetinib 0.097 | [2] -0.015 | [3] -0.002 | [4] 0.176 | [5] -0.088 | [6] -0.028 | [7] 0.082 | [8] -0.03

DENND4A isoform 2 (UniProt Q7Z401)
inactive: ibrutinib 0 | [1] -0.089 | ralimetinib 0.018 | [2] -0.028 | [3] 0.017 | [4] 0.006 | [5] 0.026 | [6] 0.029 | [7] 0.023 | [8] -0.009

CHMP4A isoform 2 (UniProt Q9BY43)
inactive: ibrutinib -0.002 | [1] 0.011 | ralimetinib 0.03 | [2] -0.041 | [3] 0.036 | [4] 0.011 | [5] -0.02 | [6] 0.036 | [7] -0.03 | [8] -0.007

CHEK1 (UniProt O14757)
Sequence of UniProt O14757 (O14757 whole entry, looked up): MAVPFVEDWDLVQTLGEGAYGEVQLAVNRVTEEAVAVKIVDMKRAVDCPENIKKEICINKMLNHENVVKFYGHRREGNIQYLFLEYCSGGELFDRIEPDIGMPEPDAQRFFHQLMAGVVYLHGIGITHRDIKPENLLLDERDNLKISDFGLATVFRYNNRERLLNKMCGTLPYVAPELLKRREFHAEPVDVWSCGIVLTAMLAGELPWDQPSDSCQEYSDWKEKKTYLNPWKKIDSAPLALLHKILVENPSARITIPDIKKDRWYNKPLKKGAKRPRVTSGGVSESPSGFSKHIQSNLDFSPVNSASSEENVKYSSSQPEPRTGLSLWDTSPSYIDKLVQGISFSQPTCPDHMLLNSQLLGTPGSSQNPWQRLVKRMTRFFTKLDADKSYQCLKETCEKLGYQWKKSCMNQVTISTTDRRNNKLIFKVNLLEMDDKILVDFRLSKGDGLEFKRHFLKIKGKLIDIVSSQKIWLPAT
inactive: ibrutinib 0.019 | [1] 0.104 | ralimetinib 0.032 | [2] -0.004 | [3] -0.003 | [4] 0.004 | [5] 0.011 | [6] 0.026 | [7] -0.005 | [8] -0.024

DHCR7 (UniProt Q9UBM7)
inactive: ibrutinib -0.026 | [1] 0.016 | ralimetinib 0.071 | [2] -0.042 | [3] -0.018 | [4] 0.01 | [5] -0.007 | [6] -0.017 | [7] -0.011 | [8] -0.002

COTL1 (UniProt Q14019)
Sequence of UniProt Q14019 (Q14019 whole entry, looked up): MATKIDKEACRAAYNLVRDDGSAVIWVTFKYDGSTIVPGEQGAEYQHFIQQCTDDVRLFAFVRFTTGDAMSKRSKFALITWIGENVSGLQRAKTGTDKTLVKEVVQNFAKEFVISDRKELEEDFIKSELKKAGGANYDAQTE
inactive: ibrutinib 0.038 | [1] 0.001 | ralimetinib -0.025 | [2] 0.049 | [3] -0.007 | [4] -0.055 | [5] 0.02 | [6] -0.019 | [7] -0.015 | [8] -0.004

CSTB (UniProt P04080)
Sequence of UniProt P04080 (P04080 whole entry, looked up): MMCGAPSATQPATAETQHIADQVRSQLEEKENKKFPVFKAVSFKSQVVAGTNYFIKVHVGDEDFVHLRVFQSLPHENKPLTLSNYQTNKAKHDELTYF
inactive: ibrutinib 0.017 | [1] -0.047 | ralimetinib 0.03 | [2] -0.065 | [3] 0.019 | [4] -0.059 | [5] 0.037 | [6] 0.121 | [7] 0.009 | [8] 0.021

DONSON (UniProt Q9NYP3)
inactive: ibrutinib 0.059 | [1] 0.002 | ralimetinib -0.033 | [2] 0.074 | [3] -0.022 | [4] -0.071 | [5] -0.037 | [6] 0.062 | [7] -0.096 | [8] -0.013

DOCK7 (UniProt Q96N67)
inactive: ibrutinib -0.117 | [1] -0.009 | ralimetinib 0.077 | [2] -0.054 | [3] 0.021 | [4] 0.03 | [5] -0.078 | [6] 0.009 | [7] 0.065 | [8] -0.028

COQ8A (UniProt Q8NI60)
inactive: ibrutinib -0.061 | ralimetinib 0.143 | [2] 0.115 | [3] -0.009 | [4] -0.139 | [5] -0.074 | [6] -0.04 | [7] 0 | [8] -0.068
active: [1] 0.611

DDX20 (UniProt Q9UHI6)
Sequence of UniProt Q9UHI6 (Q9UHI6 whole entry, looked up): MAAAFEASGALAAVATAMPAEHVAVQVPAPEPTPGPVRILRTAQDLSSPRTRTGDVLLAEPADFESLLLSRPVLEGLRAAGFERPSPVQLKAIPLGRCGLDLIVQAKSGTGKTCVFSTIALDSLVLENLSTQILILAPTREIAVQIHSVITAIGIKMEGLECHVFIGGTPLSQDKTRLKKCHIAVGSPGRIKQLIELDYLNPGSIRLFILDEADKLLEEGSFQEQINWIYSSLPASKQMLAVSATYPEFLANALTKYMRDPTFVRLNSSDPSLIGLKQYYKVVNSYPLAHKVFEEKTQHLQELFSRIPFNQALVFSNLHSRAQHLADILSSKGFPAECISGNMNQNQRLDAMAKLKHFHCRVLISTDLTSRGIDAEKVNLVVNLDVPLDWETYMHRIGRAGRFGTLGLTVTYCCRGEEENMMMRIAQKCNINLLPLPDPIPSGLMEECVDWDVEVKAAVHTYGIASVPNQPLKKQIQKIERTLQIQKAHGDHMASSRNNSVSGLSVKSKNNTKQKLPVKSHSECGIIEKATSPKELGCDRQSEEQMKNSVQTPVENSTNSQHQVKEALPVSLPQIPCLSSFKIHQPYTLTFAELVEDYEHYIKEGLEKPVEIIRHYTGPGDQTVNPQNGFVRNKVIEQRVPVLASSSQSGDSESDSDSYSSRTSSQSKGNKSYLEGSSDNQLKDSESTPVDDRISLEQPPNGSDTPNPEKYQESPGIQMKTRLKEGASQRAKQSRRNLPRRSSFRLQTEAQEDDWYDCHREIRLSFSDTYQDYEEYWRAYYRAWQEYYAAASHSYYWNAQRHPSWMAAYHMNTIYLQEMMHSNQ
inactive: ibrutinib -0.01 | [1] 0.017 | ralimetinib 0.029 | [2] -0.029 | [3] -0.03 | [4] -0.011 | [5] 0.004 | [6] -0.006 | [7] 0.044 | [8] 0.01

CHORDC1 (UniProt Q9UHD1)
inactive: ibrutinib -0.002 | [1] 0.004 | ralimetinib -0.009 | [2] -0.001 | [3] -0.032 | [4] -0.009 | [5] 0.001 | [6] 0.023 | [7] 0.033 | [8] 0.006

DNAJC1 (UniProt Q96KC8)
Sequence of UniProt Q96KC8 (Q96KC8 whole entry, looked up): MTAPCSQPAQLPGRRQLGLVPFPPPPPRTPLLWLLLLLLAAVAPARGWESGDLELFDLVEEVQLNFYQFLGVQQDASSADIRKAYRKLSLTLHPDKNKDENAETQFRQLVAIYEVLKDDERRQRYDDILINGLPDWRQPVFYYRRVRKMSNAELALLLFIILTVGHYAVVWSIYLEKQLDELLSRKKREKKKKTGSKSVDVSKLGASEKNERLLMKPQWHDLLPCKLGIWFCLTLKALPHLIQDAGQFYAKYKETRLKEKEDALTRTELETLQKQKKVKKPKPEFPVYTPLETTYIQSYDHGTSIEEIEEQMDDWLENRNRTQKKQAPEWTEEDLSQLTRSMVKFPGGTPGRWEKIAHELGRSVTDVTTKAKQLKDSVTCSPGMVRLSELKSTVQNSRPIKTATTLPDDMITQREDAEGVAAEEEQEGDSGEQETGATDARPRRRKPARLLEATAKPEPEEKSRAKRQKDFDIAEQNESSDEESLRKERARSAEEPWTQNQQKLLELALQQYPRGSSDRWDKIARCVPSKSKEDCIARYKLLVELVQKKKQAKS
inactive: ibrutinib -0.018 | [1] 0.018 | ralimetinib -0.007 | [2] -0.048 | [3] -0.014 | [4] 0.019 | [5] 0.019 | [6] -0.009 | [7] 0.032 | [8] 0.011

CKAP2 (UniProt Q8WWK9)
inactive: ibrutinib -0.065 | [1] -0.057 | ralimetinib -0.017 | [2] 0.016 | [3] -0.053 | [4] -0.012 | [5] -0.004 | [6] 0.003 | [7] -0.027 | [8] 0.03

CSNK2A2 (UniProt P19784)
Sequence of UniProt P19784 (P19784 whole entry, looked up): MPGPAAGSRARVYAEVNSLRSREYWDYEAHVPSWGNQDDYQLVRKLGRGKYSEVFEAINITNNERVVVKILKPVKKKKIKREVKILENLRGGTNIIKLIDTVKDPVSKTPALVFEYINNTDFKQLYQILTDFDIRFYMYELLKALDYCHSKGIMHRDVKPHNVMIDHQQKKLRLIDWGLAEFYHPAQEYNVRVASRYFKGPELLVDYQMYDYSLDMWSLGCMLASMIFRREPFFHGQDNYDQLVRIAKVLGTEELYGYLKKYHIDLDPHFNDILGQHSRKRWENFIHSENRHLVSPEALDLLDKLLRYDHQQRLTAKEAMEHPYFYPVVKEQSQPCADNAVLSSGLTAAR
active: [1] 0.666
inactive: ibrutinib -0.015 | ralimetinib 0.012 | [2] -0.014 | [3] -0.01 | [4] -0.046 | [5] 0.185 | [6] -0.017 | [7] 0.003 | [8] 0

CUEDC2 (UniProt Q9H467)
inactive: ibrutinib 0.056 | [1] 0.044 | ralimetinib 0.001 | [2] -0.032 | [3] 0.026 | [4] -0.027 | [5] -0.014 | [6] 0.052 | [7] 0.018 | [8] -0.082

DENND6A (UniProt Q8IWF6)
Sequence of UniProt Q8IWF6 (Q8IWF6 whole entry, looked up): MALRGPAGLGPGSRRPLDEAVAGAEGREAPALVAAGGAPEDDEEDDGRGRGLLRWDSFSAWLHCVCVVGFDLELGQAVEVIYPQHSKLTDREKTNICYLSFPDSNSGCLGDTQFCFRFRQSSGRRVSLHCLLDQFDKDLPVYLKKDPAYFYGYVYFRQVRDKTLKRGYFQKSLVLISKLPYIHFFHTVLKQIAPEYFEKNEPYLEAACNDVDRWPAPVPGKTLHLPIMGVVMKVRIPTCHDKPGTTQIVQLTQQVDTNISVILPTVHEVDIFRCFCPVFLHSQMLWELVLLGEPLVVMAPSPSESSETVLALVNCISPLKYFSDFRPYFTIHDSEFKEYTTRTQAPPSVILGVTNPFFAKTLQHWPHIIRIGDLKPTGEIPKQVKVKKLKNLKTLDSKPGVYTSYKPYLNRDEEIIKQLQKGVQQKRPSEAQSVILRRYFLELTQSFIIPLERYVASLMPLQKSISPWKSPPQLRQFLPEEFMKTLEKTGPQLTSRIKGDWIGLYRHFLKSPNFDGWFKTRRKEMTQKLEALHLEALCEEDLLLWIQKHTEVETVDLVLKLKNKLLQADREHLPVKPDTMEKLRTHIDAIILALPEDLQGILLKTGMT
inactive: ibrutinib 0.014 | [1] 0.064 | ralimetinib 0.052 | [2] -0.047 | [3] 0.037 | [4] 0.002 | [5] -0.03 | [6] 0.001 | [7] 0.022 | [8] 0.051

DOCK8 (UniProt Q8NF50)
inactive: ibrutinib -0.033 | [1] -0.012 | ralimetinib 0.03 | [2] 0.047 | [3] 0.003 | [4] -0.005 | [5] 0.022 | [6] 0.004 | [7] 0.057 | [8] -0.011

DOCK10 (UniProt Q96BY6)
inactive: ibrutinib -0.151 | [1] 0.02 | ralimetinib -0.001 | [2] -0.008 | [3] -0.084 | [4] -0.161 | [5] 0.008 | [6] 0.246 | [7] -0.045 | [8] 0.022

CMTM3 (UniProt Q96MX0)
Sequence of UniProt Q96MX0 (Q96MX0 whole entry, looked up): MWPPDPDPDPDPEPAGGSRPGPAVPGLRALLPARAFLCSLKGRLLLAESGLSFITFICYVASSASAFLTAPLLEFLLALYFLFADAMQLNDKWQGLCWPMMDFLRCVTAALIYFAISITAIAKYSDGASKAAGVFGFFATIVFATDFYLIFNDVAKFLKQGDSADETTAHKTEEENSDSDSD
inactive: ibrutinib -0.036 | [1] 0.036 | ralimetinib 0.093 | [2] 0.104 | [3] -0.022 | [4] 0.052 | [5] -0.06 | [6] 0.06 | [7] -0.039 | [8] -0.016

Reference: the supplement of paper PMC10849652
